# Test results: PubChem BioAssay
# Experiment: adipocyte viability effects, profiling panel, cell-based, 3T3-L1 adipocytes, calcein-AM fluorescence, 48 h, basal (AID 1163)
# Details: 3T3-L1 adipocytes viability, higher = more signal
# Further: test concentration not given here.
row,Compound,z-score
1,C=C(COC)/C(=C/C[C@@H](OC(C)=O)c1ccccc1OCCO)c1cnc2ccccc2c1,1.5
2,CN(C)CCCNC(=O)[C@@]1(C)c2ccccc2C(=O)N(Cc2ccc(OC(F)(F)F)cc2)[C@H]1c1ccc(CO)cc1,0.886
3,C=CC[C@]1(C(=O)NCC(O)CO)COC(c2ccc(OCCCO)cc2)=N1 (some centres not stated),-0.191
4,C=CCC(OC(C)=O)[C@@H]1[C@@H](N(Cc2cccc3ccccc23)C(=O)c2ccc(-c3ccccc3)cc2)c2cc(OCCCO)ccc2N1C(=O)Cc1ccc2ccccc2c1 (some centres not stated),0.153
5,CCCCCC1=C2CNC(CC(C)C)(C(=O)OC)C=C2C(C)C1=O (configuration not stated),-0.707
6,CN1C(=O)[C@@H]2[C@@H](CC(COc3ccccc3)=C3[C@@H](CCc4ccccc4)OB(O)C[C@@H]32)C1=O,-0.477
7,COC(=O)[C@@]1(Cc2ccc(OC)cc2)[C@H]2c3cc(C(=O)N4CCCC4)n(Cc4ccc(C(F)(F)F)nc4)c3C[C@H]2CN1C(=O)c1ccccc1,0.202
8,C=CCC(OC(C)=O)[C@@H]1[C@@H](N(Cc2cc3ccccc3o2)C(=O)Cc2ccc(OC)cc2)c2cc(OCCCO)ccc2N1C(=O)c1ccc2ccccc2n1 (some centres not stated),1.46
9,[N-]=[N+]=Nc1ccccc1[C@@H]1OC(c2ccc(OCCCO)cc2)=N[C@]1(Cc1ccccc1)C(=O)NCCN1CCOCC1,1.29
10,COc1ccc(C(=O)Nc2cccc(CN3C(=O)[C@]4(O[C@H](CC(=O)N5Cc6ccccc6C[C@H]5CO)[C@@H]([Si](C)(C)c5ccc(OC)cc5)[C@@H]4C)c4ccccc43)c2)cc1,1.3
11,C=CCN1C(=O)[C@@]2(O[C@@H](CCn3cc([C@H](O)c4ccccc4)nn3)[C@H]([Si](C)(C)c3ccc(OC)cc3)[C@H]2C)c2cc(N3C(=O)c4cccc5cccc3c45)ccc21,-0.0484
12,CC(C)(C)N1CC=CC23O[C@@H]4/C=C\CCCOC(=O)C4[C@H]2C(=O)N(CCCCCO)[C@@H]3C1=O (some centres not stated),1.03
13,CN(C)CCCC[C@@H]1NC(=O)[C@@H]2C[C@H](C(=O)NCCCCCCNC(=O)CS)[C@H](c3ccc(O)cc3)N2C1=O,-0.145
14,CC1CC/C=C\[C@H]2OC34C=CCN(CCN5CCOCC5)C(=O)[C@H]3N(CCCO)C(=O)[C@@H]4C2C(=O)O1 (some centres not stated),0.483
15,COc1ccccc1CN1C(=O)c2ccccc2[C@](Cc2ccccc2I)(C(=O)NCC(C)C)[C@@H]1c1ccc(CO)cc1,0.297
16,COCC(=C=CC[C@H](O)c1ccccc1OCCO)C[C@H](O)COCc1ccccc1,0.152
17,O=C(NC1CC1)[C@@H]1c2ccccc2C(=O)N(Cc2ccc(OC(F)(F)F)cc2)[C@H]1c1ccc(CO)cc1,0.707
18,O=C1C2C=CC(C(O)c3c(F)cccc3Cl)N(Nc3ccc([N+](=O)[O-])cc3)C2C(=O)N1c1ccccc1 (configuration not stated),-0.0012
19,C[C@@H]1NC(=O)C([C@@H](C)OCc2ccccc2)NC(=O)[C@@]23C(=O)N[C@@H](Cc4ccccc4)C2[C@H](C)[C@@]2(C)O[C@H]2C3/C=C/C/C=C\CNC1=O (some centres not stated),0.387
20,CC1CC/C=C\[C@H]2OC34C=CCN(c5ccc(Cl)cc5)C(=O)[C@H]3N(CCCCCCO)C(=O)[C@]4(C)C2C(=O)O1 (some centres not stated),-3.94
21,CC1=C([C@H](O)CCc2ccccc2)[C@H](CO)n2c(=O)n(-c3ccccc3)c(=O)n2C1,0.273
22,CCOC(=O)C[C@H]1[C@H](OC(=O)Cc2ccc3c(c2)OCO3)[C@@H](NC(=O)Cc2ccc(OC)cc2)c2cc(OCCCO)ccc2N1C(=O)Cc1ccc(OC)cc1,1.17
23,COc1ccc(C(O)C2C=CC3C(=O)NC(=O)C3N2Nc2ccc(Cl)cc2Cl)c2ccccc12 (configuration not stated),0.0133
24,C=C1C(=O)C=C2CN(C(=O)c3ccccc3)[C@@](Cc3ccc(OC)cc3)(C(=O)OC)[C@@H]12,-0.033
25,COC(=O)[C@@]1(Cc2ccccc2)[C@H]2c3cc(C(=O)N(C)C)n(Cc4ccc(S(C)(=O)=O)cc4)c3C[C@H]2CN1C(=O)c1ccccc1,1.09
26,CCCNC(=O)[C@@]1(c2ccc([N+](=O)[O-])cc2)CC(=O)N(C(C)C)[C@@H]1c1ccc(CO)cc1,0.81

# Experiment: HepG2 cell viability effects, profiling panel, calcein-AM fluorescence, 48 h, basal (AID 1164)
# Details: higher = more signal
row,Compound,z-score
1,COCCOC(=O)N1C(=O)[C@@]2(c3cc(C#Cc4ccc(OC)cc4)ccc31)[C@H](c1ccc(OCCO)cc1)N1[C@H](c3ccccc3)[C@H](c3ccccc3)OC(=O)[C@H]1[C@@H]2C(=O)NC[C@H](O)c1ccccc1,-0.294
2,CC1CC/C=C\[C@H]2OC34C=CCN(Cc5ccccc5)C(=O)[C@H]3N(CCCCCCO)C(=O)[C@@H]4C2C(=O)O1 (some centres not stated),0.881
3,[N-]=[N+]=Nc1ccccc1[C@@H]1OC(c2ccc(OCCCO)cc2)=N[C@]1(CCS(=O)(=O)c1ccccc1)C(=O)NCC(O)CO (some centres not stated),0.578
4,COC(=O)[C@@]1(Cc2ccccc2)[C@H]2c3cc(C(=O)N(C)C)n(CCSC(=N)N)c3C[C@H]2CN1C(=O)c1ccccc1,-1.11
5,CC(C)[Si](C#CCCc1ccccc1)(O[C@H](c1ccccc1)c1cn(Cc2ccccc2)nn1)C(C)C,-1.01
6,O=C(NCc1ccc(F)cc1)[C@H]1C[C@H]2C(=O)N3CCC[C@H]3C(=O)N2[C@H]1c1ccc(O)cc1,-0.647
7,COC(=O)[C@]1(Cc2ccccc2)N=C(c2ccc(OCCCO)cc2)O[C@@H]1c1ccccc1CN=[N+]=[N-],-5.37
8,CC(C)C[C@@H]1NC(=O)[C@@H]2C[C@H](C(=O)NCCCCCCNC(=O)CS)[C@H](c3cccc(OCCO)c3)N2C1=O,0.134
9,O=C1O[C@@H](c2ccccc2)[C@@H](c2ccccc2)N2[C@@H](c3ccc(OCCO)cc3)[C@]3(C(=O)Nc4ccc(C#CCCO)cc43)[C@@H](C(=O)O)[C@H]12,0.831
10,CCCC[C@H]1C[C@@H]1[C@@H]1N(C(C)=O)[C@H](c2cccc(OC)c2)CC12CC2,-0.793
11,C=C(COC)/C(=C/C[C@@H](OC(C)=O)c1ccccc1OCCO)c1cnc2ccccc2c1,-0.268
12,CN(C)CCCNC(=O)[C@@]1(C)c2ccccc2C(=O)N(Cc2ccc(OC(F)(F)F)cc2)[C@H]1c1ccc(CO)cc1,-0.261
13,C=CC[C@]1(C(=O)NCC(O)CO)COC(c2ccc(OCCCO)cc2)=N1 (some centres not stated),-0.323
14,C=CCC(OC(C)=O)[C@@H]1[C@@H](N(Cc2cccc3ccccc23)C(=O)c2ccc(-c3ccccc3)cc2)c2cc(OCCCO)ccc2N1C(=O)Cc1ccc2ccccc2c1 (some centres not stated),0.581
15,CCCCCC1=C2CNC(CC(C)C)(C(=O)OC)C=C2C(C)C1=O (configuration not stated),0.468
16,CN1C(=O)[C@@H]2[C@@H](CC(COc3ccccc3)=C3[C@@H](CCc4ccccc4)OB(O)C[C@@H]32)C1=O,-1.14
17,COC(=O)[C@@]1(Cc2ccc(OC)cc2)[C@H]2c3cc(C(=O)N4CCCC4)n(Cc4ccc(C(F)(F)F)nc4)c3C[C@H]2CN1C(=O)c1ccccc1,0.0749
18,C=CCC(OC(C)=O)[C@@H]1[C@@H](N(Cc2cc3ccccc3o2)C(=O)Cc2ccc(OC)cc2)c2cc(OCCCO)ccc2N1C(=O)c1ccc2ccccc2n1 (some centres not stated),1.26

row,Compound,z-score
1,[N-]=[N+]=Nc1ccccc1[C@@H]1OC(c2ccc(OCCCO)cc2)=N[C@]1(Cc1ccccc1)C(=O)NCCN1CCOCC1,-0.876
2,COc1ccc(C(=O)Nc2cccc(CN3C(=O)[C@]4(O[C@H](CC(=O)N5Cc6ccccc6C[C@H]5CO)[C@@H]([Si](C)(C)c5ccc(OC)cc5)[C@@H]4C)c4ccccc43)c2)cc1,-1.05
3,C=CCN1C(=O)[C@@]2(O[C@@H](CCn3cc([C@H](O)c4ccccc4)nn3)[C@H]([Si](C)(C)c3ccc(OC)cc3)[C@H]2C)c2cc(N3C(=O)c4cccc5cccc3c45)ccc21,-1.93
4,CC(C)(C)N1CC=CC23O[C@@H]4/C=C\CCCOC(=O)C4[C@H]2C(=O)N(CCCCCO)[C@@H]3C1=O (some centres not stated),-0.927
5,CN(C)CCCC[C@@H]1NC(=O)[C@@H]2C[C@H](C(=O)NCCCCCCNC(=O)CS)[C@H](c3ccc(O)cc3)N2C1=O,0.548
6,CC1CC/C=C\[C@H]2OC34C=CCN(CCN5CCOCC5)C(=O)[C@H]3N(CCCO)C(=O)[C@@H]4C2C(=O)O1 (some centres not stated),-0.723
7,COc1ccccc1CN1C(=O)c2ccccc2[C@](Cc2ccccc2I)(C(=O)NCC(C)C)[C@@H]1c1ccc(CO)cc1,2.05
8,COCC(=C=CC[C@H](O)c1ccccc1OCCO)C[C@H](O)COCc1ccccc1,0.024
9,O=C(NC1CC1)[C@@H]1c2ccccc2C(=O)N(Cc2ccc(OC(F)(F)F)cc2)[C@H]1c1ccc(CO)cc1,-0.591
10,O=C1C2C=CC(C(O)c3c(F)cccc3Cl)N(Nc3ccc([N+](=O)[O-])cc3)C2C(=O)N1c1ccccc1 (configuration not stated),-0.645
11,C[C@@H]1NC(=O)C([C@@H](C)OCc2ccccc2)NC(=O)[C@@]23C(=O)N[C@@H](Cc4ccccc4)C2[C@H](C)[C@@]2(C)O[C@H]2C3/C=C/C/C=C\CNC1=O (some centres not stated),-0.448
12,CC1CC/C=C\[C@H]2OC34C=CCN(c5ccc(Cl)cc5)C(=O)[C@H]3N(CCCCCCO)C(=O)[C@]4(C)C2C(=O)O1 (some centres not stated),0.606
13,CC1=C([C@H](O)CCc2ccccc2)[C@H](CO)n2c(=O)n(-c3ccccc3)c(=O)n2C1,0.862
14,CCOC(=O)C[C@H]1[C@H](OC(=O)Cc2ccc3c(c2)OCO3)[C@@H](NC(=O)Cc2ccc(OC)cc2)c2cc(OCCCO)ccc2N1C(=O)Cc1ccc(OC)cc1,1.57
15,COc1ccc(C(O)C2C=CC3C(=O)NC(=O)C3N2Nc2ccc(Cl)cc2Cl)c2ccccc12 (configuration not stated),-2.36
16,C=C1C(=O)C=C2CN(C(=O)c3ccccc3)[C@@](Cc3ccc(OC)cc3)(C(=O)OC)[C@@H]12,-1.62
17,COC(=O)[C@@]1(Cc2ccccc2)[C@H]2c3cc(C(=O)N(C)C)n(Cc4ccc(S(C)(=O)=O)cc4)c3C[C@H]2CN1C(=O)c1ccccc1,-0.827
18,CCCNC(=O)[C@@]1(c2ccc([N+](=O)[O-])cc2)CC(=O)N(C(C)C)[C@@H]1c1ccc(CO)cc1,-0.359
